PubChem BioAssay AID2546 (National Center for Advancing Translational Sciences (NCATS), 2010)
Out of some 310,000 compounds screened, about 11,000 (3.5%) were called active. Inconclusive results (about 8%) are left out. What follows is part of a selection rich in actives, with near analogues and random picks from the rest. A number with no mark means an inactive call. Calls follow the shape of the dose curve; as a rule, active = well fitted inhibition curve with a large enough effect; inconclusive = small, poorly fitted or top-dose-only effect, or effect the other way; inactive = flat fitted curve, though single readings scatter.

experiment: VP16 counterscreen qHTS for inhibitors of ROR gamma transcriptional activity; settings: Drosophila S2 Gal4-VP16 UAS-luciferase, luminescence, 20 h; series mostly up to 53.6 µM; activity, negative = inhibition: at the top concentration;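 also: Gal4-VP16 expression switched on by copper sulfate through the metallothionein promoter; nearly all actives have a fitted effect of over 50% in size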
% is scaled to controls: 0 for no effect and ±100 for the full control effect; potency is read from the fitted curve at half-maximal effect.

Structure (SMILES)	activity, negative = inhibition	Potency
COc1cc2c(cc1/C=C1/NC(=O)N(c3ccccc3)C1=O)OCO2	-13.3%	–
Cc1nn(Cc2ccc(C(=O)N3N=C(C(F)F)CC3(O)C(F)F)cc2)c(C)c1[N+](=O)[O-] (stereo not drawn)	–	10 µM (active)
C[C@H](C(=O)CC(=O)OC(C)(C)C)[C@H](O)c1ccc(C(F)(F)F)cc1	0.446%	–
COc1cccc(N2CC(C(=O)Nc3c(C)cccc3C)CC2=O)c1 (stereo not drawn)	0.144%	–
Cc1cc(O)cc(O)c1C(=O)Cc1cnn(-c2ccccc2)c1	–	0.355 µM (active)
COc1cccc(-c2cc(C(=O)N/N=C/c3ccc(OC)c(COC(C)=O)c3)c3ccccc3n2)c1	0.568%	–
CCN(CC)CCCNC(=O)c1cc2c(=O)[nH]c3ccc(C)cc3c2s1	-1.31%	–
O=C(O)CCn1c(Cc2ccccc2)nc2ccccc21	-6.39%	–
Brc1ccccc1C1N=C(c2ccccc2)NO1 (stereo not drawn)	-7.34%	–
CC1(C(=O)NCCc2c[nH]c3ccccc23)C=CC2(CCCCC2)N1C(=O)c1ccccc1 (stereo not drawn)	-17.5%	–
NC(=O)COC(=O)/C=C/c1ccc2ccccc2n1	2.36%	–
COc1ccc(CNC(=O)c2c[nH]c3c(OC)cc(OC)cc3c2=O)cc1	2.18%	–
Cc1ccc(-c2nc3ccccc3[nH]c2=O)cc1	-9.75%	–
Cc1nc(=O)c(-c2ccccc2)c(C)n1-c1ccc(Br)cc1	-1.26%	–
O=C(NC(=S)N1CCc2ccccc21)c1ccco1	–	3.16 µM (active)
O=C(Nc1cc(N2CCOCC2)ncn1)NC1(C(F)(F)F)Oc2ccc(Cl)cc2O1 (stereo not drawn)	–	15.8 µM (active)
COc1ccc(CCNC(=O)CCc2cn(C)c3ccccc23)c(OC)c1	-3.69%	–
Cc1cccc(C)c1NC(=O)C(c1ccccc1)N1CC(=O)Nc2ccccc21 (stereo not drawn)	1.67%	–
CCOC(=O)N1CCN(Cc2nc(N)nc(Nc3ccc(C)cc3)n2)CC1	15.3%	–
O=C(N/N=C/c1ccccn1)C12CC3CC(CC(C3)C1)C2	–	20 µM (active)
COc1ccc(OC)c(S(=O)(=O)N2CCCC(C(=O)NCCc3ccccc3)C2)c1 (stereo not drawn)	3.86%	–
Fc1ccccc1/C=N/n1c(-c2cccnc2)n[nH]c1=S	-12.9%	–
Cc1cccc(NC(=O)C(C)SCc2ccccc2)c1 (stereo not drawn)	-3.55%	–

Structure (SMILES)	activity, negative = inhibition	Potency
CC(C)(O)C#Cc1ccc(CN2CCC(CO)(CCc3ccccc3)CC2)cc1	-11%	–
COc1cc(/C=C/CO)cc(OC)c1O[C@@H]1O[C@H](CO)[C@@H](O)[C@H](O)[C@H]1O	-3.49%	–
O=c1c2ccccc2nc2n1C(CSCc1ccccc1)CS2 (stereo not drawn)	5.71% [at 0.365 µM]	–
CCc1ccc(-c2nnn(Cc3nn[nH]n3)n2)cc1	1.37%	–
O=C(Nc1cccc(-c2nc3ccccc3[nH]2)c1)c1ccc(C(=O)Nc2cccc(-c3nc4ccccc4[nH]3)c2)cc1	–	2.82 µM (active)
CCCCn1c(SCC(=O)NCC2CCCO2)nc2ccc(N3CCOCC3)cc2c1=O (stereo not drawn)	–	11.2 µM (active)
CSCCC(NS(=O)(=O)c1ccccc1F)C(=O)N1CC=C(c2ccccc2)CC1 (stereo not drawn)	-0.385%	–
CCCC1CCC(=NNC(=S)NCCc2ccccc2)CC1 (stereo not drawn)	–	11.2 µM (active)
Cc1ccc(OCCOCCOc2ccc(Br)cc2/C=N\NC(=O)c2ccncc2)cc1	–	25.1 µM (active)
COc1cc(NC(=O)c2ccccc2)c(OC)cc1NC(=O)Cc1ccccc1	-4.59%	–
Cc1c(CNCCc2ccccc2)c(C(=O)O)c(C)n1-c1ccccc1	20.5%	–
COc1ccc2cc(C(=O)NCC3CCCO3)[nH]c2c1 (stereo not drawn)	5.86%	–
COc1ccc(C2CC(c3ccc(C)cc3)Nc3ncnn32)cc1 (stereo not drawn)	5.33%	–
Cc1ccc(S(=O)(=O)N2CCN=C2SCc2c(F)cccc2Cl)cc1	3.35%	–
NC(=O)Cc1ccc2c(c1)[nH]c1ccccc12	-6.18%	–
COc1ccccc1-c1nc(N2CCN(C)CC2)c2ccccc2n1	-4.5%	–
CC(=O)Nc1cccc(/C(C)=N/NC(=O)c2ccccc2Cl)c1	-3.27%	–
O=C(Oc1ccc(Br)cc1)c1cccnc1	-1.3%	–
Cc1csc(NC(=S)Nc2cccc(Cl)c2)n1	–	1 µM (active)
CCn1c(O)c(N=NC(=O)c2cccc(S(=O)(=O)N3CCCCC3)c2)c2ccccc21	2.98%	–
O=C(NCCc1ccccc1Cl)C1CCC(=O)N(CCCc2ccccc2)C1 (stereo not drawn)	-8.62%	–
CN(C)c1ccc(/C=C/C(=O)c2ccc(O)cc2)cc1[N+](=O)[O-]	–	5.01 µM (active)
CC(C)Oc1ccc(Cc2n[nH]c(=S)n2Cc2ccccc2)cc1Cl	-9.9%	–

Structure (SMILES)	activity, negative = inhibition	Potency
O=C(C1CCCN(S(=O)(=O)c2ccc([N+](=O)[O-])cc2)C1)N1CCCCC1 (stereo not drawn)	-5.57%	–
CCOc1cc(C(=S)N2CCOCC2)ccc1OS(=O)(=O)c1ccc(Br)cc1	2.61%	–
O=c1oc2ccccc2cc1-c1cn(-c2ccccc2)c(=S)[nH]1	–	1.78 µM (active)
CCN(C(=O)C1CCCN(c2nc(-c3ccc(OC)cc3)no2)C1)c1ccc(OC)cc1 (stereo not drawn)	2.87%	–
CC(C)(C)NS(=O)(=O)c1ccc(NC(=O)C2CCCO2)cc1 (stereo not drawn)	-3.37%	–
O=C(C1CCN(Cc2ccc(Cl)cc2)CC1)N1CCN(Cc2ccc3c(c2)OCO3)CC1	-22.4%	–
COc1ccc(-c2nn(-c3ccccc3)cc2C(=O)Nc2nccs2)cc1OC	–	22.4 µM (active)
O=c1[nH][nH]c(=O)c2cc(N3CCCC3)ccc12	1.98%	–
CN(C(=O)CN1C(=O)/C(=C/c2ccc(Cl)cc2)SC1=S)C1CCS(=O)(=O)C1 (stereo not drawn)	12.8%	–
CCOC(=O)c1ccccc1NC(=O)CSc1nc2ccccc2c(=O)[nH]1	-8.12%	–
CC1CCC(NC(=O)CN(C)S(=O)(=O)c2ccc3c(c2)c(=O)n(C)c(=O)n3C)CC1 (stereo not drawn)	-7.19%	–
CCOC(=O)C1(O)CC(C)=NN1C(=O)c1cccc(Br)c1 (stereo not drawn)	5.42%	–
O=C(NCc1ccccn1)c1cc(-c2ccccc2Cl)on1	13.9%	–
CCOC(=O)C1=C(c2ccc(OC)cc2)C(=O)c2ccccc2C1=O	–	4.47 µM (active)
COc1cc(/C=N/O)cc(Br)c1OCc1cccc(Cl)c1	–	11.2 µM (active)
COc1ccc(-c2csc(NC(=O)c3ccc(N4C(=O)CCC4=O)cc3)n2)cc1OC	-0.532%	–
CCc1nc(NCCO)c(C#N)c2c1CCCC2	-4.3%	–
Nc1cc(N)nc(SCc2cccc(F)c2)n1	12.2%	–
COc1cc(NC(=O)C2=CC(c3ccc(C)cc3)=NS(=O)(=O)N2C)cc(OC)c1OC	-1.61%	–
CCc1ccc2c(c1)C(c1ccc([N+](=O)[O-])cc1)=NNC(c1ccccc1)=N2	20.7%	–
CC(C)[C@@H]1COC(c2cccc(C3=N[C@H](C(C)C)CO3)c2)=N1	5.4%	–
Cc1nc2cc(C(F)(F)F)ccc2n1CCNc1nc(-c2cc(Cl)c(N)c(Cl)c2)cs1	-0.934%	–
